Here are results for 39 compounds from PubChem BioAssay (NCI).

The panel holds about 83,000 compounds, 20% with a hit somewhere; the sample as a whole holds those more often.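 A percent growth of 40 corresponds to 60% growth inhibition; 0 means no net growth; -100 means all cells died. Active threshold: below 10.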 A number with no mark means an inactive call. Activity calls are given as the source filed them.

The test system of the first assay is NCI/ADR-RES ovarian. Kind of assay: NCI-60 one-dose screen, 48 h (100 = growth as untreated, 0 = no growth, -100 = all killed). To be noted: 10 µM unless noted.
In the case of `Nc1nc(N)c2c(n1)NC1(C=C(O)c3ccccc31)C1=C(N2)c2ccccc2C1=O` (configuration not stated), the growth was 107%. The same measure, in the same setting: the same measure for `O=C(Nc1ccc(N2CCNCC2)cc1)c1[nH]ncc1Nc1cc(Oc2ccccc2)ncn1`: 77.5%. Turning to `O=C(CCc1nnc2sc(Cc3ccccc3Cl)nn12)c1nc2ncccc2[nH]1`, the growth was 95.4%.

Turning to `CCOC(=O)c1cc2c(n1Cc1ccccc1)-c1oncc1CCC2`, the growth was 52.3%.

As for `O=C(c1ccccc1)N(C(=S)NCCc1ccc(Cl)cc1)c1ccccc1`, the growth is 99%. For `COc1ccc(OC)c(NC(=O)/C(C#N)=C/c2ccco2)c1`, the growth was 103%. In the case of `CCc1ccc(CNCC(O)c2ccccc2)cc1` (configuration not stated), the growth was 65.7%. On to `CC/C=C\C[C@H](O)C/C=C1/C(=O)C=C[C@@H]1C/C=C\CCCC(=O)OCCS(=O)(=O)c1ccccc1`, for which the growth is 75.2%. On the same count and under the same terms, then `O=C1c2cc(Br)ccc2Oc2cc([N+](=O)[O-])ccc2N1c1ccc(I)cc1F`, with 99.6%; and `COc1ccc(/C=C/C(=O)c2c(C)nc3ccccc3c2/C=C/c2ccccc2)cc1O`, with 17.7%; and `O=c1oc2ccc(F)cc2c(=O)n1-c1ccc(Cl)cc1F`, with 2.98% (active).

As for `O=c1oc2ccc(Cl)cc2c(=O)n1-c1ccc(I)cc1F`, the growth is 5.51% (active). With `O=c1oc2ccc(F)cc2c(=O)n1-c1ccc(I)cc1F`, the growth was 2.32% (active). In the case of `COc1ccc(C2C3=C(COC3=O)N(CCO)c3cc4c(cc32)CCC4)cc1OC` (configuration not stated), the growth is 31.3%. As to `O=c1oc2ccc(I)cc2c(=O)n1-c1ccc(Cl)cc1F`, the growth was 8.36% (active). Turning to `O=C1OC(c2ccccc2)(c2ccccc2)c2ccsc21`, the growth is 115%. The same measure, in the same setting: the same measure for `O=c1oc2ccc(-c3ccc(F)cc3F)cc2c(=O)n1-c1cccc(C(F)(F)F)c1`: 7.17% (active).

In the case of `Cc1ccc(Nc2nc(N)c3ccccc3n2)cc1Cl`, the growth was 45.5%.

Take `O=C(c1ccccc1)N(CCc1ccc(Cl)cc1)C(=S)N(C(=O)c1ccccc1)c1ccccc1`: the growth is 109%.

As for `O=C(COc1cc(O)c2c(=O)cc(-c3ccccc3)oc2c1)Nc1ccccc1`, the growth is 88.9%. For the compound `O=C1c2cc(I)ccc2Oc2cc([N+](=O)[O-])ccc2N1c1ccc(Cl)cc1F`, the growth is 89.7%. Take `Nc1ccc(-c2nn3c(CCC(=O)c4nc5ncccc5[nH]4)nnc3s2)c(O)c1`: the growth is 93.8%. Take `COc1c(B(O)O)cccc1-c1nc2ccc3[nH]ncc3c2c2c1C1CCC2C1` (configuration not stated): the growth was 78.8%. The same measure, in the same setting: the same measure for `Oc1c(CN2CCN(c3ccccc3F)CC2)cc(Br)c2cccnc12`: 23.8%.

As for `O=C(Nc1ccc(F)cc1F)c1cc(Br)ccc1O`, the growth was 1.62% (active).

Take `CC[C@]1(O)C[C@@H]2CN(CCc3c([nH]c4ccccc34)[C@@](C(=O)OC)(c3cc4c(cc3OC)N(C)[C@H]3[C@@](O)(C(=O)OC)[C@H](OC(=O)CCCBr)[C@]5(CC)C=CCN6CC[C@]43[C@@H]65)C2)C1`: the growth was 13.8%. As for `Nc1ncnc(N)c1NC(=O)c1ccc(OCc2ccccc2)cc1`, the growth is 113%.

Regarding `O=c1oc2ccc(Cl)cc2c(=O)n1-c1ccc(F)cc1F`, the growth was 7.29% (active).

The test system of another assay is T-47D breast. Described as above. To be noted: 10 µM unless noted.
As to `Nc1nc(N)c2c(n1)NC1(C=C(O)c3ccccc31)C1=C(N2)c2ccccc2C1=O` (configuration not stated), the growth was 112%. Take `COc1ccc(CCN2C(=O)/C(=C/c3ccc(C4Oc5ccccc5C5CC(c6cccc(OC)c6)=NN54)cc3)SC2=S)cc1` (configuration not stated): the growth is 100%. With `O=C(Nc1ccc(N2CCNCC2)cc1)c1[nH]ncc1Nc1cc(Oc2ccccc2)ncn1`, the growth is 40%. With `O=C(CCc1nnc2sc(Cc3ccccc3Cl)nn12)c1nc2ncccc2[nH]1`, the growth is 90.6%.

Take `O=NN(Cc1cccnc1)C(=O)NC1CCCCC1`: the growth is 98.1%. Consider `CN(C)/C=C1\SC(=Nc2ccc(Cl)cc2)NC1=O`, for which the growth was 105%.

On to `CCOC(=O)c1cc2c(n1Cc1ccccc1)-c1oncc1CCC2`, for which the growth was 80.7%. In the case of `O=C(c1ccccc1)N(C(=S)NCCc1ccc(Cl)cc1)c1ccccc1`, the growth was 59.6%. `COc1cccc(/C=C/C(=O)c2c(C)nc3ccccc3c2/C=C/c2ccccc2)c1OC`: the growth is 11.2%. As for `CCOC(=O)c1cc2c(n1Cc1cccc(OC)c1)-c1oncc1CCC2`, the growth is 33.1%. For `COc1ccc(OC)c(NC(=O)/C(C#N)=C/c2ccco2)c1`, the growth was 57.5%. Still for that read-out and setting: the same measure for `CCc1ccc(CNCC(O)c2ccccc2)cc1` (configuration not stated): 72%; for `CC/C=C\C[C@H](O)C/C=C1/C(=O)C=C[C@@H]1C/C=C\CCCC(=O)OCCS(=O)(=O)c1ccccc1`: 18.3%.

On to `O=C1c2cc(Br)ccc2Oc2cc([N+](=O)[O-])ccc2N1c1ccc(I)cc1F`, for which the growth is 100%. On to `COc1ccc(/C=C/C(=O)c2c(C)nc3ccccc3c2/C=C/c2ccccc2)cc1O`, for which the growth is 39.6%. Turning to `COc1ccc(-c2nc(N3CCN(C(=O)C4CCCCC4)CC3)c3c4c(sc3n2)CCCC4)cc1`, the growth was 3.68% (active). `O=c1oc2ccc(F)cc2c(=O)n1-c1ccc(Cl)cc1F`: the growth was -19% (active). As to `COc1cc(C(=O)Nc2ccc(-c3nc4ccccc4[nH]3)cc2)cc(OC)c1OC`, the growth is 60%. For `O=c1oc2ccc(Cl)cc2c(=O)n1-c1ccc(I)cc1F`, the growth was -6.79% (active). In the case of `CCC1=C[C@@H]2CN(C1)Cc1c([nH]c3ccccc13)[C@@](C(=O)OC)(c1cc3c(cc1OC)N(C)[C@H]1[C@@](O)(C(=O)OC)[C@H](OC(C)=O)[C@]4(CC)[C@@H]5C[C@@H]5CN5CC[C@]31[C@@H]54)C2`, the growth is 72%. Same read-out and setting: the same measure for `O=c1oc2ccc(F)cc2c(=O)n1-c1ccc(I)cc1F`: -16.2% (active); for `COc1ccc(C2C3=C(COC3=O)N(CCO)c3cc4c(cc32)CCC4)cc1OC` (configuration not stated): 22.6%. The same measure, in the same setting: the same measure for `O=c1oc2ccc(I)cc2c(=O)n1-c1ccc(Cl)cc1F`: -12% (active); for `O=C1OC(c2ccccc2)(c2ccccc2)c2ccsc21`: 104%; for `O=c1oc2ccc(-c3ccc(F)cc3F)cc2c(=O)n1-c1cccc(C(F)(F)F)c1`: -13.7% (active).

With `Cn1nc(C(C)(C)C)cc1NC(=O)Cc1ccc(/C=C2\C(=O)Nc3ccccc32)cc1`, the growth was 14.9%. Regarding `Cc1ccc(Nc2nc(N)c3ccccc3n2)cc1Cl`, the growth is 58.1%. The same measure, in the same setting: the same measure for `O=C(c1ccccc1)N(CCc1ccc(Cl)cc1)C(=S)N(C(=O)c1ccccc1)c1ccccc1`: 61.7%; for `O=C(COc1cc(O)c2c(=O)cc(-c3ccccc3)oc2c1)Nc1ccccc1`: 94.3%; for `O=C1c2cc(I)ccc2Oc2cc([N+](=O)[O-])ccc2N1c1ccc(Cl)cc1F`: 82.5%.

`Nc1ccc(-c2nn3c(CCC(=O)c4nc5ncccc5[nH]4)nnc3s2)c(O)c1`: the growth is 87.1%.

With `COc1c(B(O)O)cccc1-c1nc2ccc3[nH]ncc3c2c2c1C1CCC2C1` (configuration not stated), the growth is 101%. Regarding `Oc1c(CN2CCN(c3ccccc3F)CC2)cc(Br)c2cccnc12`, the growth is 14.3%. On to `O=C(Nc1ccc(F)cc1F)c1cc(Br)ccc1O`, for which the growth is -20.1% (active).

Consider `O=C(Nc1ccc(N2CCNCC2)cn1)c1[nH]ncc1Nc1ncnc2sccc12`, for which the growth is -4.16% (active).

For `O=C1c2ccc3c4c(ccc(c24)C(=O)N1CCCCO)C(=O)N(CCCCO)C3=O`, the growth was 87.3%. Regarding `CC[C@]1(O)C[C@@H]2CN(CCc3c([nH]c4ccccc34)[C@@](C(=O)OC)(c3cc4c(cc3OC)N(C)[C@H]3[C@@](O)(C(=O)OC)[C@H](OC(=O)CCCBr)[C@]5(CC)C=CCN6CC[C@]43[C@@H]65)C2)C1`, the growth is 74.2%.

Regarding `Nc1ncnc(N)c1NC(=O)c1ccc(OCc2ccccc2)cc1`, the growth was 96%.

Take `O=c1oc2ccc(Cl)cc2c(=O)n1-c1ccc(F)cc1F`: the growth is -10.7% (active).
